{"source": "PubChem BioAssay (NCATS)", "note": "Values joined by “and” are separate entries in the source; they are usually repeats but may differ in a detail not shown here. Equal values may be shown once. Inconclusive results are not listed. A call without a number means that no potency is given here. Values without a mark were called inactive. Active and inactive are the calls of the source. Calls come from the whole dose curve; as a rule, active = well fitted cell-killing curve with a large enough effect; inconclusive = small, poorly fitted or top-dose-only effect, or effect the other way; inactive = no such curve, though single readings can be large or run the other way. Potency is the fitted concentration of half-maximal effect.", "data": [{"test": "Viability qHTS for spleen associated tyrosine kinase inhibitor (SYKi) naive MV4-11 cells (AID 1963823); note: nearly all actives have a fitted effect of over 40% in size", "conditions": "MV4-11 AML viability, CellTiter-Glo luminescence, 72 h; series mostly up to 45 µM", "summary_of_the_method": "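In this viability screen, compounds acted on SYK inhibitor naive MV4-11 cells for three days (72 hr, 37 C). Remaining viable cells were measured by CellTiter-Glo luminescence following a 10 min room-temperature development.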", "values": [{"smiles": "CC(C)=CCC/C(C)=C/Cc1ccc(O)c(C2OC(=O)c3cc(C(=O)O)cc(O)c32)c1O", "note": "(stereo not drawn)", "Potency": "inactive"}, {"smiles": "C=C(C)C(=O)O[C@H]1C[C@@](C)(OC(C)=O)[C@@]2(O)CC[C@@](C)(O)[C@H](OC(C)=O)[C@@]23OC(=O)C(COC)=C13", "Potency": "8.93 µM (active)"}, {"smiles": "CC(C)C1(O)C=C2C(=O)CC3C(C)(C(=O)O)CCCC3(C)C2CC1", "note": "(stereo not drawn)", "Potency": "inactive"}, {"smiles": "NC(=O)c1cccc2[nH]c(-c3ccc(C4CCCN4)cc3F)nc12", "note": "(stereo not drawn)", "Potency": "13 µM (active)"}, {"smiles": "C=C[C@H]1[C@H](O[C@@H]2O[C@H](CO)[C@@H](O)[C@H](O)[C@H]2O)OC=C(C(=O)OC)[C@H]1CCOC(=O)c1cc(O)c(O)c(O)c1", "Potency": "inactive"}, {"smiles": "C[C@@]1(C(=O)O)CCC[C@@]2(C)C3=CC[C@H]4C[C@@]3(CC[C@H]12)CC4(O)CO", "note": "(stereo partly drawn)", "Potency": "inactive"}, {"smiles": "COC1=CC(=O)CC(C)C12Oc1cc(OC)cc(O)c1C2=O", "note": "(stereo not drawn)", "Potency": "inactive"}, {"smiles": "O=C(OCC1=CC(O)C2C=CO[C@@H](O[C@@H]3O[C@H](CO)[C@@H](O)[C@H](O)[C@H]3O)C12)c1ccccc1", "note": "(stereo partly drawn)", "Potency": "inactive"}, {"smiles": "C=C1[C@H]2CC[C@H](C(=O)O)[C@@]23CC[C@H](C3)C1(C)C", "Potency": "inactive"}, {"smiles": "CC(=O)OC[C@@]12[C@@H](OC(C)=O)C[C@@H](C)[C@](C)([C@@H]3C[C@H]4C=CO[C@H]4O3)[C@H]1CCC[C@]21CO1", "Potency": "inactive"}, {"smiles": "C=C(C)C(=O)O[C@H]1[C@H]2C(=C)C(=O)O[C@@H]2C[C@@H](C)/C=C\\C(=O)[C@](C)(O)[C@@H]1OC(C)=O", "Potency": "inactive"}, {"smiles": "N[C@@H](Cn1ccc(=O)c(O)c1)C(=O)O", "viability (% of control)": "88% [at 4.97 µM]"}, {"smiles": "COC(=O)[C@@H](O)[C@H]1[C@@]2(C)CC3(O)[C@@H](C(=O)[C@H]2O)[C@]24O[C@]25CC(=O)O[C@@H](c2ccoc2)[C@]5(C)CCC4[C@]13C", "note": "(stereo partly drawn)", "Potency": "inactive"}]}, {"test": "Viability qHTS for spleen associated tyrosine kinase inhibitor (SYKi) drug resistant MV4-11 cells (AID 1963824); note: nearly all actives have a fitted effect of over 35% in size", "conditions": "SYKi-resistant MV4-11 viability, CellTiter-Glo, 72 h; series mostly up to 45 µM", "summary_of_the_method": "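CellTiter-Glo luminescence, read 10 min after reagent addition, reports viability after a 72 hr compound exposure. Cells are an MV4-11 line made resistant to SYK inhibition, seeded at 500 per well onto compound-containing plates.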", "values": [{"smiles": "C=C(C(=O)O)C1CCC2(C)CCC(O)C(=C)C2C1", "note": "(stereo not drawn)", "Potency": "inactive"}, {"smiles": "C=CC(C)(CC/C=C(\\C)C(=O)OC)OC1OC(COC(=O)CC(C)(O)CC(=O)O)C(OC2OC(CO)C(O)C(O)C2O)C(O)C1O", "note": "(stereo not drawn)", "Potency": "inactive"}, {"smiles": "CCNC(=O)c1noc(-c2cc(Cl)c(O)cc2O)c1-c1ccc(OC)cc1", "Potency": "0.058 µM (active)"}, {"smiles": "CC1CC(O)C2(C)C(C(=O)O)=CCCC2C1(C)CCc1ccoc1", "note": "(stereo not drawn)", "Potency": "inactive"}, {"smiles": "CC1(C)CC[C@]2(C(=O)O[C@@H]3O[C@H](CO)[C@@H](O)[C@H](O)[C@H]3O)CC[C@]3(C)C(=CCC4[C@@]5(C)CC[C@H](O[C@@H]6O[C@H](C(=O)O)[C@@H](O)[C@H](O)[C@H]6OC6OC(CO)C(O)C(O)C6O)C(C)(C)C5CC[C@]43C)[C@@H]2C1", "note": "(stereo partly drawn)", "viability, % of control": "91% [at 9.25 µM]"}, {"smiles": "C/C=C1/[C@H](O[C@@H]2O[C@H](CO)[C@@H](O)[C@H](O)[C@H]2O)OC=C(C(=O)OC)[C@H]1CC(=O)OCCc1ccc(O)c(O)c1", "Potency": "inactive"}, {"smiles": "COC(=O)C1=CO[C@@H](O[C@@H]2O[C@H](CO)[C@@H](O)[C@H](O)[C@H]2O)C2C1C(=O)C[C@H]2C", "note": "(stereo partly drawn)", "Potency": "inactive"}, {"smiles": "CC(NC(=O)c1ccccc1N)C(=O)O", "note": "(stereo not drawn)", "Potency": "inactive"}, {"smiles": "CCCCC(CC)COC(=O)/C=C/c1ccc(OC)cc1", "note": "(stereo not drawn)", "Potency": "inactive"}, {"smiles": "CC(C)CC(=O)O[C@@H]1O[C@H](CO)[C@@H](O[C@H]2O[C@H](C)[C@@H](N[C@H]3C=C(CO)[C@@H](O[C@H]4O[C@H](CO)[C@@H](O[C@H]5O[C@H](CO)[C@@H](O[C@H]6O[C@H](CO)[C@@H](O)[C@H](O)[C@H]6O)[C@H](O)[C@H]5O)[C@H](O)[C@H]4O)[C@H](O)[C@H]3O)[C@H](O)[C@H]2O)[C@H](O)[C@H]1O", "viability, % of control": "101% [at 9.25 µM]"}, {"smiles": "COc1ccc(N(C(=O)Nc2c(C)cccc2C)c2cc(Nc3ccc(N4CCN(C)CC4)cc3)ncn2)c(OC)c1", "Potency": "3.66 µM (active)"}, {"smiles": "CC1=CC(=O)CC(C)(C)[C@H]1/C=C/C(CO)O[C@@H]1O[C@H](CO)[C@@H](O)[C@H](O)[C@H]1O", "note": "(stereo partly drawn)", "Potency": "inactive"}, {"smiles": "CC(=O)CCC1=C(C)C(O[C@@H]2O[C@H](CO)[C@@H](O)[C@H](O)[C@H]2O)C(O)CC1(C)C", "note": "(stereo partly drawn)", "Potency": "inactive"}, {"smiles": "CCOc1cc2ncc(C#N)c(Nc3ccc(OCc4ccccn4)c(Cl)c3)c2cc1NC(=O)/C=C/CN(C)C", "Potency": "224 nM (active) and 525 nM (active)"}, {"smiles": "[N-]=[N+]=N[C@]1(CO)O[C@@H](n2ccc(=O)[nH]c2=O)[C@@H](O)[C@@H]1O", "Potency": "inactive"}, {"smiles": "Fc1ccccc1CNCc1ccc(-c2ccnc3[nH]ccc23)cc1", "Potency": "9.2 µM (active)"}, {"smiles": "C[C@@H]1CC[C@H]2C(C)(C)[C@H](O)[C@H](O)C[C@]2(C)[C@@]12Cc1c(O)cc3c(c1O2)CNC3=O", "Potency": "inactive"}, {"smiles": "CCC(CCO[C@@H]1O[C@H](CO[C@H]2OC[C@](O)(CO)[C@H]2O)[C@@H](O)[C@H](O)[C@H]1O)C(C)(C)O", "note": "(stereo partly drawn)", "Potency": "inactive"}, {"smiles": "CCCn1c(=O)c2[nH]c(-c3ccc(OCC(=O)O)cc3)nc2n(CCC)c1=O", "Potency": "inactive"}, {"smiles": "CSc1cc2c(s1)c1cnn(Cc3ccccc3F)c(=O)c1n2C", "Potency": "inactive"}, {"smiles": "CN[C@H]1CN(c2ccc3c(=O)c(C(=O)O)cn(-c4nccs4)c3n2)C[C@@H]1OC", "Potency": "0.428 µM (active)"}, {"smiles": "Cc1cc(-c2ncc(-c3cccnc3)cc2/C=C/c2ccccc2)cnc1-c1cccnc1", "Potency": "inactive"}, {"smiles": "C[C@@H]1O[C@@H](O[C@H]2[C@H](O)[C@@H](O)[C@H](OC[C@H]3O[C@@H](OC(=O)[C@]45CCC(C)(C)C[C@H]4C4=CCC6[C@@]7(C)C[C@H](O)[C@H](O[C@@H]8O[C@H](CO)[C@@H](O)[C@H](O)[C@H]8O)[C@@](C)(C(=O)O)C7CC[C@@]6(C)[C@]4(C)CC5)[C@H](O[C@@H]4O[C@H](CO)[C@@H](O)[C@H](O)[C@H]4O)[C@@H](O)[C@@H]3O)O[C@@H]2CO)[C@H](O)[C@H](O)[C@H]1O", "note": "(stereo partly drawn)", "viability, % of control": "87% [at 9.25 µM]"}, {"smiles": "C=C1CCC2(OC1)OC1CC3C4CC=C5CC(O)CC(O[C@@H]6OC[C@@H](O)[C@H](O)[C@H]6O)C5(C)C4CCC3(C)C1(O)C2C", "note": "(stereo partly drawn)", "Potency": "inactive"}, {"smiles": "COc1cc(/C=C/C(=O)OC(C)(C)C(OC2OC(CO)C(O)C(O)C2O)C(=O)OCc2ccc(OC3OC(CO)C(O)C(O)C3O)cc2)ccc1O", "note": "(stereo not drawn)", "Potency": "inactive"}, {"smiles": "Cc1cc2ncc(C(=O)NCC(C)(C)NCC(=O)N3CCC[C@H]3C#N)cn2n1", "Potency": "inactive"}, {"smiles": "COC(=O)C1=CO[C@@H](O[C@@H]2O[C@H](CO)[C@@H](O)[C@H](O)[C@H]2O)[C@@H]2C(CO)=CC[C@H]12", "Potency": "inactive"}, {"smiles": "CC(C)=CCC/C(C)=C/Cc1ccc(O)c(C2OC(=O)c3cc(C(=O)O)cc(O)c32)c1O", "note": "(stereo not drawn)", "Potency": "inactive"}, {"smiles": "C=C(C)C(=O)O[C@H]1C[C@@](C)(OC(C)=O)[C@@]2(O)CC[C@@](C)(O)[C@H](OC(C)=O)[C@@]23OC(=O)C(COC)=C13", "Potency": "11.2 µM (active)"}, {"smiles": "CC(C)C1(O)C=C2C(=O)CC3C(C)(C(=O)O)CCCC3(C)C2CC1", "note": "(stereo not drawn)", "Potency": "inactive"}, {"smiles": "NC(=O)c1cccc2[nH]c(-c3ccc(C4CCCN4)cc3F)nc12", "note": "(stereo not drawn)", "Potency": "16.4 µM (active)"}, {"smiles": "C=C[C@H]1[C@H](O[C@@H]2O[C@H](CO)[C@@H](O)[C@H](O)[C@H]2O)OC=C(C(=O)OC)[C@H]1CCOC(=O)c1cc(O)c(O)c(O)c1", "Potency": "inactive"}, {"smiles": "C[C@@]1(C(=O)O)CCC[C@@]2(C)C3=CC[C@H]4C[C@@]3(CC[C@H]12)CC4(O)CO", "note": "(stereo partly drawn)", "Potency": "inactive"}, {"smiles": "COC1=CC(=O)CC(C)C12Oc1cc(OC)cc(O)c1C2=O", "note": "(stereo not drawn)", "Potency": "inactive"}, {"smiles": "O=C(OCC1=CC(O)C2C=CO[C@@H](O[C@@H]3O[C@H](CO)[C@@H](O)[C@H](O)[C@H]3O)C12)c1ccccc1", "note": "(stereo partly drawn)", "Potency": "inactive"}, {"smiles": "C=C1[C@H]2CC[C@H](C(=O)O)[C@@]23CC[C@H](C3)C1(C)C", "Potency": "inactive"}, {"smiles": "CC(=O)OC[C@@]12[C@@H](OC(C)=O)C[C@@H](C)[C@](C)([C@@H]3C[C@H]4C=CO[C@H]4O3)[C@H]1CCC[C@]21CO1", "Potency": "inactive"}, {"smiles": "C=C(C)C(=O)O[C@H]1[C@H]2C(=C)C(=O)O[C@@H]2C[C@@H](C)/C=C\\C(=O)[C@](C)(O)[C@@H]1OC(C)=O", "Potency": "inactive"}, {"smiles": "N[C@@H](Cn1ccc(=O)c(O)c1)C(=O)O", "viability, % of control": "98% [at 4.97 µM]"}, {"smiles": "COC(=O)[C@@H](O)[C@H]1[C@@]2(C)CC3(O)[C@@H](C(=O)[C@H]2O)[C@]24O[C@]25CC(=O)O[C@@H](c2ccoc2)[C@]5(C)CCC4[C@]13C", "note": "(stereo partly drawn)", "Potency": "inactive"}]}]}
